This is part of a sample that, as a whole, favours compounds with a hit. Of some 83,000 tested, about 20% had one in any assay.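 Activity criterion: percent growth below 10, measured after cells in 96-well plates were exposed to a single compound concentration for 48 hours.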 A number with no mark means an inactive call. Activity calls are given as the source filed them.

From PubChem BioAssay (NCI) come the findings set out here.

Assay in all cases: NCI-60 one-dose screen, 48 h (100 = growth as untreated, 0 = no growth, -100 = all killed)
Conditions in all cases: 10 µM unless noted

The subject of assay [1] is T-47D breast.
Assay [2] concerns BT-549 breast.
For assay [3], the system named is MDA-MB-435 melanoma.
Assay [4] relates to SW-620 colon.
The test system of assay [5] is MCF7 breast.
Assay [6] relates to HCT-116 colon.
The subject of assay [7] is HCC-2998 colon.
The subject of assay [8] is KM12 colon.

Turning to `CCCc1[nH]c(-c2cc(N)ccc2Cl)c2c1C(=O)CCCC2`, the growth in assay [1] was 75.7%; in assay [2] it was 111%; in assay [3], 99.5%; in assay [4], 105%; in assay [5], 87.1%; in assay [6] it was 95.2%. Also, the growth in assay [7] is 101%; in assay [8] it was 93.7%.

On to `CCCCCCNC(=O)Oc1ccc(/C(=C(/C)c2ccc(Cl)cc2)c2ccc(OCCN3CCCCCC3)cc2)cc1`, for which the growth in assay [1] was 48.2%; in assay [2], 101%; in assay [3], 70%; in assay [4] it was 22.4%; in assay [5], 15.7%; in assay [6], 30.9%. Further, the figures for the growth in assay [7] and in assay [8] were 90.7% and 58.9%, respectively.

Take `CN1CCN(c2ccc(C(=O)/C=C/c3cc(F)cc(C(F)(F)F)c3)cc2)CC1`: the growth was 51.9% in assay [1]; 71.2% in assay [2]; 24% in assay [3]; 20% in assay [4]; 8.55% (active) in assay [5]; 22.8% in assay [6]. The results for the growth in assay [7] and in assay [8] were 86.6% and 35.5%, respectively.

Turning to `O=C(Nc1cc(C(F)(F)F)cc(C(F)(F)F)c1)Nc1ccc2oc(=O)ccc2c1`, the growth in assay [1] was 4.8% (active); in assay [2], 10%; in assay [3] it was 3.64% (active); in assay [4], 19.4%; in assay [5] it was 3.81% (active); in assay [6], 2.09% (active). The growth in assay [7] is 11.2%; in assay [8] it was 9.67% (active).

Turning to `Brc1ccc(-c2cc(-c3ccc4c(c3)OC=CO4)n[nH]2)s1`, the growth is 48.5% in assay [1]; 91.3% in assay [2]; 15.3% in assay [3]; 79.1% in assay [4]; 20.7% in assay [5]; 91.5% in assay [6]. The growth is 84.5% in assay [7] and 58.6% in assay [8].

As for `N#Cc1cnc2ccc(-c3cnc4n[nH]nc4c3)cc2c1N1CCc2cc(F)c(Cl)cc21`, the growth in assay [1] was 1.2% (active); in assay [2], 3.78% (active); in assay [3], 19.5%; in assay [4], 26.8%; in assay [5], 8.34% (active); in assay [6] it was 23.7%. For the same molecule, the growth was 22.5% in assay [7] and 17.4% in assay [8].

Turning to `Cc1ccc(-c2csc(N/N=C/c3cccs3)n2)cc1`, the growth in assay [1] is 72.6%; in assay [2], 112%; in assay [3], 98%; in assay [4], 108%; in assay [5], 70.8%; in assay [6] it was 70%. The growth is 115% in assay [7] and 90.8% in assay [8].

`Cc1ccc(NC(=O)/C=C/c2ccc(OCCCOc3ccc4c(C)cc(=O)oc4c3)cc2)cc1`: the growth is 70.3% in assay [1]; 98.7% in assay [2]; 77.1% in assay [3]; 83.5% in assay [4]; 73.4% in assay [5]; 78.9% in assay [6]. In addition, the growth in assay [7] is 80.5%; in assay [8], 84.8%.

As for `C#Cc1nc(/C=C/CCCCCCC(=O)NO)cs1`, the growth was 51.6% in assay [1]; 88.9% in assay [2]; 55.3% in assay [3]; 29.3% in assay [4]; 48% in assay [5]; 20% in assay [6]. For the same molecule, the growth was 108% in assay [7] and 74.7% in assay [8].

As to `CC1=C(C)C(=O)C(Nc2cccc(C)c2)=C(Br)C1=O`, the growth in assay [1] is 4.47% (active); in assay [2], 106%; in assay [3], 109%; in assay [4], 107%; in assay [5], 75.7%; in assay [6] it was 76.9%. Moreover, the values for the growth in assay [7] and in assay [8] were 111% and 105%, respectively.

Consider `COc1cccc(N2CCN(C3=C(Cl)C(=O)c4ncccc4C3=O)CC2)c1`, for which the growth was -48.1% (active) in assay [1]; 105% in assay [2]; 3.36% (active) in assay [3]; 14.3% in assay [4]; 19.1% in assay [5]; 1.4% (active) in assay [6]. Also, the figures for the growth in assay [7] and in assay [8] were 106% and 94.5%, respectively.

Take `CNC(=O)c1cc(N2CCc3cc(NC(=O)Nc4ccc(N5CCOCC5)c(C(F)(F)F)c4)ccc32)ccn1`: the growth was 28.1% in assay [1]; -12.6% (active) in assay [2]; 41.5% in assay [3]; 34.6% in assay [4]; 12.4% in assay [5]; 2.52% (active) in assay [6]. Also, the growth is 22% in assay [7] and 11.1% in assay [8].

Turning to `CS(=O)(=O)c1nccc(-c2c(-c3cccc(OCc4ccc(Cl)c(C(F)(F)F)c4)c3)nc3sccn23)n1`, the growth in assay [1] is -45.6% (active); in assay [2], 101%; in assay [3] it was 103%; in assay [4], 61.2%; in assay [5], -67.8% (active); in assay [6], 70.4%. Also, the growth was -50.1% (active) in assay [7] and 37% in assay [8].

`N/C(=N\C(N)=N\c1nc2ccccc2s1)c1ccc(Cl)cc1`: the growth in assay [1] was 68.3%; in assay [2], 94.4%; in assay [3], 96.3%; in assay [4], 103%; in assay [5], 69.3%; in assay [6] it was 74.7%. Further, the growth in assay [7] is 102%; in assay [8], 68.4%.

As for `C=C(C)[C@@H]1CC[C@]2(C(=O)NC3CCCCC3)CC[C@]3(C)[C@H](CC[C@@H]4[C@@]5(C)CC[C@H](N)C(C)(C)[C@@H]5CC[C@]43C)[C@@H]12`, the growth in assay [1] is 80.6%; in assay [2] it was 106%; in assay [3] it was 98%; in assay [4] it was 75.4%; in assay [5], 24.5%; in assay [6] it was 7.83% (active). The values for the growth in assay [7] and in assay [8] were 92.1% and 95.8%, respectively.

On to `Brc1cccc(-c2cc(-c3ccc4c(c3)OC=CO4)[nH]n2)c1`, for which the growth is 44.3% in assay [1]; 63.8% in assay [2]; -25.2% (active) in assay [3]; 31.5% in assay [4]; 10.1% in assay [5]; 23.3% in assay [6]. For the same molecule, the growth in assay [7] is 59.8%; in assay [8], 38.1%.

For `CC(C)(C)c1cc(NC(=O)Nc2ccc(-c3cn4c5c(sc4n3)CCc3c[nH]cc3-5)cc2)no1`, the growth in assay [1] was 18.5%; in assay [2], 18.7%; in assay [3], 26%; in assay [4], 17.8%; in assay [5] it was -6.97% (active); in assay [6] it was 23.2%. Further, the results for the growth in assay [7] and in assay [8] were 24% and 6.68% (active), respectively.

As for `CC(O)c1cccc(/C(N)=N/C(N)=N/c2nc3ccccc3s2)c1` (stereo unspecified), the growth in assay [1] is 83.6%; in assay [2], 117%; in assay [3], 98%; in assay [4], 98.2%; in assay [5] it was 90.5%; in assay [6], 70.1%. The results for the growth in assay [7] and in assay [8] were 118% and 83.2%, respectively.

Consider `O=C(N/N=C/c1cc2ccccc2nc1Cl)c1cc(-c2nc3ccccc3[nH]2)nc2ccccc12`, for which the growth in assay [1] was 67.5%; in assay [2], 85.9%; in assay [3], 101%; in assay [4], 101%; in assay [5], 89.7%; in assay [6] it was 98.8%. The growth was 104% in assay [7] and 97.2% in assay [8].

On to `CCNCCOc1ccc(/C(=C(/CC)c2ccc(Cl)cc2)c2ccc(OCCCN(C)C)cc2)cc1`, for which the growth is -60.2% (active) in assay [1]; -91.7% (active) in assay [2]; -74.2% (active) in assay [3]; -62.1% (active) in assay [4]; -82.5% (active) in assay [5]; -72.4% (active) in assay [6]. In addition, the figures for the growth in assay [7] and in assay [8] were -84.2% (active) and -85.3% (active), respectively.

Consider `NC(=O)c1ncn2c(=O)n(CCF)nnc12`, for which the growth in assay [1] is 88.8%; in assay [2], 110%; in assay [3], 82.4%; in assay [4], 40.4%; in assay [5], 57.8%; in assay [6], 47.4%. Further, the figures for the growth in assay [7] and in assay [8] were 56.4% and 83.5%, respectively.

On to `Nc1cc(C(=O)N/N=C\c2ccc(OC(F)F)c(OC3CCCC3)c2)nn1CC(O)c1ccccc1` (stereo unspecified), for which the growth was 83.6% in assay [1]; 118% in assay [2]; 103% in assay [3]; 103% in assay [4]; 89% in assay [5]; 103% in assay [6]. The figures for the growth in assay [7] and in assay [8] were 114% and 95.6%, respectively.

`C#CCN(C)CCCOc1ccc(NC(=O)CCCCCCCCC(=O)NO)cc1Cl`: the growth in assay [1] is 72.6%; in assay [2] it was 92.5%; in assay [3], 74.2%; in assay [4] it was 63.1%; in assay [5], 31.9%; in assay [6], 39.2%. Also, the results for the growth in assay [7] and in assay [8] were 71.8% and 83.4%, respectively.

`CCN(CC)c1ccc(/C=N/NC(=O)c2ccc(S(N)(=O)=O)cc2)cc1`: the growth is 26% in assay [1]; 26.3% in assay [2]; 33% in assay [3]; 40.4% in assay [4]; 7.83% (active) in assay [5]; 21.5% in assay [6]. Besides, the growth in assay [7] was 43%; in assay [8], 21%.

In the case of `C#Cc1nc(/C=C\CCCCCCC(=O)NO)cs1`, the growth in assay [1] is 42.3%; in assay [2], 87.5%; in assay [3] it was 45.9%; in assay [4], 23.9%; in assay [5], 35.2%; in assay [6], 20.5%. Besides, the growth in assay [7] is 98.8%; in assay [8], 41.2%.

`CCCC/C(=C\c1ccc(O)c(O)c1)C(=O)NC(Cc1ccccc1)C(=O)C(=O)NCCc1ccc(OC)cc1` (stereo unspecified): the growth was 94.9% in assay [1]; 84.1% in assay [2]; 94.3% in assay [3]; 101% in assay [4]; 95% in assay [5]; 92.4% in assay [6]. In addition, the growth in assay [7] is 102%; in assay [8], 97.9%.

As to `O=C(COc1ccc(/C=C2\C(=O)Nc3ccc(F)cc32)cc1)Nc1ccccc1`, the growth in assay [1] is 97.7%; in assay [2], 116%; in assay [3], 98.6%; in assay [4], 103%; in assay [5] it was 89.8%; in assay [6] it was 69%. For the same molecule, the growth in assay [7] is 101%; in assay [8], 97.8%.

As to `O=C(/C=C/c1cccc(F)c1)c1cccc(OCCCCOc2cccc(C(=O)/C=C/c3cccc(F)c3)c2)c1`, the growth in assay [1] was 105%; in assay [2], 124%; in assay [3], 103%; in assay [4] it was 98.1%; in assay [5] it was 54.6%; in assay [6], 72.8%. Further, the values for the growth in assay [7] and in assay [8] were 114% and 110%, respectively.

As for `O=S1SC(c2ccccc2)=NN1c1cc(F)cc(F)c1` (stereo unspecified), the growth is 1.86% (active) in assay [1]; 7.34% (active) in assay [2]; 63.3% in assay [3]; 59.2% in assay [4]; 35.6% in assay [5]; 16.5% in assay [6]. In addition, the results for the growth in assay [7] and in assay [8] were 79.6% and 41.7%, respectively.

`Clc1ccc2[nH]cc(-c3nn4cc(-c5cccnc5)nc4s3)c2c1`: the growth in assay [1] was 71.5%; in assay [2] it was 110%; in assay [3], 101%; in assay [4], 104%; in assay [5] it was 72.3%; in assay [6], 99.8%. Also, the growth in assay [7] is 117%; in assay [8] it was 98%.

As to `COc1cc(OC)cc(-c2cc(-c3c[nH]c4ccccc34)nc(-c3c[nH]c4ccccc34)c2C#N)c1`, the growth was 98.3% in assay [1]; 104% in assay [2]; 99.4% in assay [3]; 103% in assay [4]; 90.7% in assay [5]; 101% in assay [6]. In addition, the results for the growth in assay [7] and in assay [8] were 113% and 98.7%, respectively.

Turning to `COc1ccc(/C=N\NC(=O)c2cnn(CC(O)c3ccccc3)c2N)cc1OCc1ccc(Cl)cc1` (stereo unspecified), the growth in assay [1] is 56.9%; in assay [2], 109%; in assay [3], 78.7%; in assay [4] it was 64.5%; in assay [5], 60.8%; in assay [6], 49.4%. Further, the figures for the growth in assay [7] and in assay [8] were 108% and 75%, respectively.
